Assay [1] can be described thus: qHTS assay for small molecule agonists of the p53 signaling pathway (AID 651631; calls by dose curve; also: nearly all actives have a fitted effect of over 15% in size). The settings on record: HCT-116 p53RE-bla reporter, beta-lactamase FRET ratio, 16 h; series mostly up to 73.3 µM. In outline: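 Readout was fluorescence from the LiveBLAzer FRET substrate, applied for 2 h at room temperature after 16 h compound exposure at 37 °C. Cells were the p53RE-bla HCT-116 line, with beta-lactamase driven by p53 response elements.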
For orientation: In qHTS, concentration-response curves come from the screen itself.

Assay [2] in a line: qHTS assay for small molecules that induce genotoxicity in human embryonic kidney cells expressing luciferase-tagged ATAD5 (AID 651632). Also: nearly all actives have a fitted effect of over 15% in size. The conditions noted are these: HEK293T ATAD5-luciferase induction, 16 h; series mostly up to 83.3 µM. In outline: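 HEK293T cells carrying a luciferase reporter tagged to ATAD5 were exposed to compound or DMSO vehicle for 16 hr at 37C, 5% CO2. Amplite was added, and after 30 min at room temperature luciferase activity was read as a marker of ATAD5 induction.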

The nature of assay [3]: qHTS assay for small molecule agonists of the p53 signaling pathway - cell viability (AID 651633; calls by dose curve; also: nearly all actives have a fitted effect of over 30% in size). The conditions noted are these: p53RE-bla HCT-116 viability, ATP luminescence, 16 h; series mostly up to 83.3 µM. In outline: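 p53RE-bla cells were treated with compound for 16 hours at 37 C. Cytotoxicity was then measured as CellTiter-Glo luminescence after 30 min at room temperature.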

A short description of assay [4]: qHTS assay for small molecules that induce genotoxicity in human embryonic kidney cells expressing luciferase-tagged ATAD5 - cell viability (AID 651634; calls by dose curve; also: nearly all actives have a fitted effect of over 25% in size). The settings on record: HEK293T ATAD5-luc cells viability, CellTiter-Fluor, 15.5 h; series mostly up to 83.3 µM. In outline: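 HEK293T cells expressing luciferase-tagged ATAD5 were exposed to compound or DMSO for 15.5 hr at 37C, 5% CO2. Viability was then read as live-cell protease activity by CellTiter-Fluor fluorescence after 30 min at 37C.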

Assay [5] is described as follows: qHTS assay to test for compound auto fluorescence at 590 nm (red) in HepG2 cells (AID 720674). The settings on record: HepG2 autofluorescence, red 540/590 nm, 1 h; series mostly up to 91.3 µM. In outline:
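Fluorescence at 590 nm emission following 540 nm excitation was recorded from HepG2 wells one hour after compound transfer, with DMSO-only wells as vehicle and Rose Bengal sodium equivalency as the scale.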

A short description of assay [6]: qHTS assay to test for compound auto fluorescence at 535 nm (green) in HepG2 cells (AID 720675). The settings on record: green autofluorescence 485/535 nm, 1 h; series mostly up to 91.3 µM.
Assay [7] can be described thus: qHTS assay to test for compound auto fluorescence at 460 nm (blue) in HEK293 cells (AID 720678). The conditions noted are these: blue autofluorescence 405/460 nm; series mostly up to 91.3 µM. In outline:
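After cell attachment (4-5 hr, 37C), compounds were pinned onto HEK293 monolayers in 10% dialyzed FBS medium. The blue channel (405/460 nm) was read following overnight culture. Equivalency was calculated against triamterene.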

Assay [8] is described as follows: qHTS assay to test for compound auto fluorescence at 590 nm (red) in HEK293 cells (AID 720679). The conditions noted are these: red autofluorescence 540/590 nm; series mostly up to 91.3 µM. In outline: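 Plates of HEK293 cells (10% dialyzed FBS) are treated with 23 nL compound or DMSO vehicle after a 4-5 hr attachment period, incubated overnight at 37C, and read for red fluorescence at 540/590nm.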

Assay [9] in a line: qHTS assay for small molecule disruptors of the mitochondrial membrane potential - cell viability (AID 720634; calls by dose curve;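 also: human HepG2 liver cancer cells; nearly all actives have a fitted effect of over 20% in size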). The settings on record: HepG2 viability, ATP luminescence (CellTiter-Glo), 1 h; series mostly up to 83.2 µM. In outline: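 HepG2 cells seeded overnight at 37 C, then exposed to compound or DMSO for 1 hr at 37 C, 5% CO2. m-MPI dye added, then CellTiter-Glo for 30 min at room temperature; viability read as ATP luminescence.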

The nature of assay [10]: qHTS assay for small molecule disruptors of the mitochondrial membrane potential (AID 720635). Also: potency is read from the fitted curve at half-maximal effect. The conditions noted are these: HepG2 mitochondrial membrane potential, Mito-MPS dye ratio; series mostly up to 83.2 µM. In outline: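 HepG2 cells exposed to compound 1 hr at 37C, then Mito-MPS dye 30 min. Ratio read of aggregate (540/590 nm) versus monomer (490/535 nm) fluorescence.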

Consider 28 compounds from PubChem BioAssay (Tox21).

Structures are written as SMILES. Values without a mark were called inactive. Results filed as inconclusive are left out. Activity calls are given as the source filed them. Unless noted, calls follow the shape of the dose curve; as a rule, active = well fitted curve in the direction sought with a large enough effect in the repeat runs; inconclusive = weak or mixed curves; inactive = no such curve, though single readings can be large; an effect the other way counts as inactive or inconclusive.
% is scaled to controls: 0 for no effect and ±100 for the full control effect.

For the compound `CCCCC(=O)N(C)C`, the result in assay [1], in assay [2], in assay [3], in [5], in assay [6] and in assay [7] was inactive. Also, the compound was called inactive in assay [8]. Also, the Potency entry in assay [4] was “inactive”.

`CCCCOC(=O)[C@@H](C)Oc1ccc(Oc2ccc(C(F)(F)F)cn2)cc1`: the result in assay [1], in assay [2], in assay [3], in assay [5], in assay [6] and in assay [7] was inactive. The result in assay [8] was inactive.

Consider `COCCOCCOCCOC`, for which the outcome in assay [1], in assay [3], in [9], in [5], in [6] and in [7] was inactive. For the same compound, in [8], the compound was called inactive. The Potency result in [4] and in assay [10] was “inactive” throughout.

Consider `NS(=O)(=O)c1cc2c(cc1Cl)NC(C(Cl)Cl)NS2(=O)=O` (stereo unspecified), for which the outcome in [1], in [2] and in assay [3] was inactive. Besides, the fluorescence, relative to Rose Bengal in assay [5] is 0.314% [at 18.6 µM]. Besides, in [6], the fluorescence, % of fluorescein control was 0.136% [at 18.6 µM]. The fluorescence, % of triamterene in [7] is -0.178% [at 18.6 µM]. The fluorescence, % of fluorescent control in assay [8] is -0.0605% [at 18.6 µM].

Turning to `CCCCCCCCCCC`, the compound was called inactive in assay [2], in assay [3], in assay [9], in assay [5], in assay [6] and in [7]. In addition, the result in assay [8] was inactive. Also, the Potency result in [4] and in assay [10] was “inactive” in each case.

For the compound `COC(OC)C(C)c1ccccc1` (stereo unspecified), the outcome in assay [1], in assay [2], in assay [3], in assay [5], in [6] and in assay [7] was inactive. The result in assay [8] was inactive.

For `CC(C)CCO`, the outcome in [1], in assay [2], in [3], in [9], in [5] and in assay [6] was inactive. The result in [7] and in assay [8] was inactive.

As to `O=C1OC(=O)c2cc(Oc3ccc4c(c3)C(=O)OC4=O)ccc21`, the outcome in assay [1], in assay [2], in assay [3], in assay [9], in assay [5] and in assay [6] was inactive. The result in [7] and in assay [8] was inactive. Also, the Potency entry in assay [10] was “inactive”.

`COC(=O)CCC(=O)O`: the outcome in assay [1], in [2], in [3], in assay [9], in assay [6] and in [7] was inactive. For the same compound, the call in assay [8] was inactive.

For the compound `O=C(O)c1ccccc1C(=O)Nc1ccc(S(=O)(=O)Nc2nccs2)cc1`, the result in assay [1], in [2], in assay [3], in assay [5], in [6] and in assay [7] was inactive. Moreover, in [8], the call was inactive. In addition, the Potency result in [4] is “inactive”.

For `CCOC(=O)CCCCCCCCC(=O)OCC`, the outcome in assay [1], in assay [2], in [3], in assay [6], in assay [7] and in assay [8] was inactive. Moreover, the Potency entry in [4] was “inactive”.

Turning to `CCCCOC(=O)C(=O)OCCCC`, the outcome in assay [1], in [2], in [3], in assay [5], in assay [6] and in assay [7] was inactive. The result in assay [8] was inactive. For the same compound, the Potency result in [4] was “inactive”.

Consider `CC1=NN(c2ccc(S(=O)(=O)O)cc2)C(=O)C1N=Nc1ccccc1` (stereo unspecified), for which the outcome in [1], in [2], in assay [3], in assay [9], in [6] and in assay [7] was inactive. Besides, in assay [8], the call was inactive.

`NS(=O)(=O)c1ccc(Cl)c(S(N)(=O)=O)c1`: the outcome in [1], in assay [2], in assay [3], in assay [6], in assay [7] and in assay [8] was inactive. Also, in [4], the Potency result was “inactive”.

`CC(=O)OC(C)c1ccccc1` (stereo unspecified): the outcome in [1], in assay [2], in assay [3], in assay [9], in [5] and in assay [6] was inactive. In addition, the outcome in assay [7] and in assay [8] was inactive.

As for `CC(C)c1ccccc1O`, the outcome in [1], in assay [2], in assay [3], in [9], in [5] and in [6] was inactive. For the same compound, the compound was called inactive in assay [7] and in assay [8].

`O=C(O)C(=O)Nc1cccc(-c2nn[nH]n2)c1`: the outcome in assay [1], in assay [2], in [3], in assay [6], in assay [7] and in [8] was inactive. Moreover, in assay [4], the Potency entry was “inactive”.

For `COc1cc(C=O)ccc1OC(=O)C(C)C`, the outcome in assay [1], in assay [2], in assay [3], in assay [9], in assay [5] and in assay [6] was inactive. Moreover, the result in assay [7] and in assay [8] was inactive. For the same compound, the Potency result in [10] was “inactive”.

For `Cc1ccc(S(=O)(=O)NC(=O)NC2CCCCCCC2)cc1`, the outcome in [1], in [2], in assay [3], in assay [9], in assay [5] and in assay [6] was inactive. The compound was classed as inactive in [7] and in assay [8]. Moreover, the Potency entry in assay [10] is “inactive”.

Turning to `CCCC(C)CC` (stereo unspecified), the outcome in assay [1], in [2], in assay [3], in assay [5], in assay [6] and in assay [7] was inactive. The compound was called inactive in assay [8]. The Potency entry in assay [10] is “inactive”.

For `O=C(O)c1ccccc1C(=O)OCc1ccccc1`, the outcome in assay [1], in [3], in [9], in assay [5], in assay [6] and in assay [7] was inactive. Moreover, in assay [8], the compound was classed as inactive. Further, the Potency result in [4] was “inactive”.

Turning to `C=C(C)[C@@H]1CC[C@@H](C)C[C@@H]1O`, the result in [1], in assay [3], in assay [9], in assay [5], in [6] and in assay [7] was inactive. In [8], the call was inactive. For the same compound, the Potency entry in [4] was “inactive”.

In the case of `CCS(=O)(=O)CCn1c([N+](=O)[O-])cnc1C`, the result in [1], in assay [2], in assay [3] and in [9] was inactive. Also, the fluorescence, relative to Rose Bengal in assay [5] is 0.187% [at 18.6 µM]. Besides, the fluorescence, % of fluorescein control in [6] is -0.217% [at 18.6 µM]. The fluorescence, % of triamterene in assay [7] is -0.271% [at 18.6 µM]. In addition, the fluorescence, % of fluorescent control in [8] was 0.0006% [at 18.6 µM].

For `c1ccc(CNc2ncnc3nc[nH]c23)cc1`, the result in assay [1], in assay [3], in [9], in assay [6], in assay [7] and in assay [8] was inactive. In assay [4], the Potency entry was “inactive”. Further, the Potency in [10] is 54.5 µM (active).

For the compound `CCOC(=O)CC(CC(=O)OCC)(OC(C)=O)C(=O)OCC`, the result in assay [1], in assay [2], in [3], in assay [9], in assay [5] and in assay [6] was inactive. For the same compound, the result in assay [7] and in assay [8] was inactive.

For the compound `CCCCC(C)C(=O)O` (stereo unspecified), the outcome in assay [1], in [2], in assay [3], in assay [5], in assay [6] and in [7] was inactive. The outcome in assay [8] was inactive.

In the case of `O=C1OC(=O)c2ccccc21`, the outcome in assay [1], in assay [2], in assay [3], in assay [9], in [5] and in [6] was inactive. In addition, the call in [7] and in assay [8] was inactive.

On to `C=CCOc1c(Br)cc(C(C)(C)c2cc(Br)c(OCC=C)c(Br)c2)cc1Br`, for which the compound was called inactive in assay [2], in [3], in assay [9], in assay [5], in [6] and in assay [7]. In assay [8], the call was inactive. Besides, the Potency result in assay [4] and in assay [10] was “inactive” each time.
